Shown is part of a subset that was picked to be rich in hits.
SARS PLpro yeast = blocks SARS-CoV papain-like protease in a yeast assay. Potency, µM (doses to about 32.9 µM), without a hit: at the highest dose activity, positive = growth rescue, usual class: activators. S. cerevisiae expressing SARS-CoV PLpro, growth rescue. actives 0.19% (n = 330,000); calls by dose curve; note: potency is the fitted concentration of half-maximal effect; 0% is about no effect; nearly all actives have a fitted effect of over 55% in size
Shiga inhibitor = Shiga toxin inhibition; inhibition, % at 38.7 µM; AID 2315; Vero cells, Shiga toxin protein synthesis inhibition reporter; actives 9.2% (n = 290,000); in the data active = inhibition mostly above about 28%, no sharp cut-off; inactive = mostly below about 43%; note: 0% is about no effect
NS1 function inh = blocks influenza NS1 protein function. Potency, µM (titrated, usually from 46.1 µM), without a hit: at the top dose activity, positive = more growth. actives 0.4% (n = 270,000). AID 2326; calls by dose curve; note: potency is the fitted concentration of half-maximal effect; actives are rising curves; nearly all actives have a fitted effect of over 50% in size
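Read-out: OD600 growth recovery of NS1-expressing budding yeast. Cells grown overnight at 30C in -URA glucose medium, washed, resuspended and diluted 1:100 in 2% galactose assay medium, pH 6.0. Same strain lacking NS1 served as positive control.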
Cycloheximide cs = affects cycloheximide protein synthesis inhibition readout, counter-screen; cell reporter, cycloheximide protein synthesis inhibition counterscreen; max response, %; actives 12% (n = 300,000); in the data active = max response mostly above about 13%, no sharp cut-off; inactive = mostly below about 14%; note: read at 38.3 µM for the half of the compounds with a filed dose; 0% is about no effect
TbPYK inhibitor = inhibitors of Trypanosoma brucei pyruvate kinase; Q57TT1; TbPYK enzyme, Kinase-Glo Plus ATP luminescence, 45 min; Potency, µM (titrated, usually from 76.8 µM), inactives show at the top dose activity, negative = inhibition, actives largely listed as inhibitors; actives 0.12% (n = 410,000); AID 624173; note: potency is the fitted concentration of half-maximal effect; % is set by controls: 0 for no effect and ±100 for the full control effect; nearly all actives have a fitted effect of over 50% in size
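Luminescence from Kinase-Glo Plus, added after a 45-minute room-temperature reaction, served as the end-point read-out. The enzyme and substrate were preincubated with compound before ADP (130 uM final) initiated turnover. Concentration-effect curves came from normalized qHTS data.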
LmPK inh = LmPK (Leishmania mexicana) enzyme inhibition; Q27686; purified LmPK, Kinase-Glo ATP luminescence, 1 h; Potency, µM (series often up to 57.5 µM), without a hit: top-dose activity change, negative = inhibition, most hits filed as inhibitors; actives 0.37% (n = 290,000); AID 1721; note: potency is the fitted concentration of half-maximal effect; % is set by controls: 0 for no effect and ±100 for the full control effect
Target sequence (Q27686 whole entry, looked up): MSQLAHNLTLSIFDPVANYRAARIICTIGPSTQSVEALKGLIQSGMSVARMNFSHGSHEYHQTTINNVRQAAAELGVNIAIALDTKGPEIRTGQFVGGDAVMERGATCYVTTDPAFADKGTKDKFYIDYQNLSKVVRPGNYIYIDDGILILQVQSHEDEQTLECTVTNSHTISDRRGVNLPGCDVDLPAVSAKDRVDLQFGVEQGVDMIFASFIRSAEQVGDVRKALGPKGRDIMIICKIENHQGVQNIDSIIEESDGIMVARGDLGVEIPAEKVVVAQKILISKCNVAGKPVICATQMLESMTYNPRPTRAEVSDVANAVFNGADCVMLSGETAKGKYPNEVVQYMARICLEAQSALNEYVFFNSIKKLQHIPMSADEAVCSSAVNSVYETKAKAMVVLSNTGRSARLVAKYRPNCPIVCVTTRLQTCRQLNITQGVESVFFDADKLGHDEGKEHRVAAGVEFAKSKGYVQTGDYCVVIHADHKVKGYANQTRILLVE
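Purified LmPK (0.1 nM) converted ADP (0.1 mM) to ATP with PEP (0.5 mM) in imidazole buffer pH 7.2 with KCl and MgCl2, 1 h at room temperature. ATP was read by Kinase-Glo luminescence; data normalized to uninhibited and no-enzyme controls.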
An asterisk follows results filed as active; ? = inconclusive; / = not tested or not shown; [ ] = remark or other dose. Unless noted, calls come from the whole dose curve; as a rule, active = well fitted curve in the direction sought with a large enough effect; inconclusive = small, poorly fitted or top-dose-only effect, or another doubt; inactive = no such curve, though single readings can be large; an effect the other way counts as inactive or inconclusive.

SMILES	SARS PLpro yeast	Shiga inhibitor	NS1 function inh	Cycloheximide cs	TbPYK inhibitor	LmPK inh
O=C(COC(=O)c1ccc(Br)cc1)NCCc1ccccc1	-3%	12	-16%	-3	1%	2%
COC(=O)c1[nH]c2cc(OC)ccc2c1NC(=O)c1c(F)cccc1F	1%	7	5%	0	-4%	3%
Cc1cc(C2=NNC(=NCCc3ccccc3)SC2)c(C)n1-c1c(C)n(C)n(-c2ccccc2)c1=O	0%	14	8%	-4	-7%	4%
CCCS(=O)(=O)NC(=O)C1(C)CCN(C(=O)c2cc(C)oc2C)C1 (centres undefined)	/	/	/	/	-9%	/
Nc1c(-c2ccc(Cl)cc2)cnn1-c1ccccc1	-4%	114*	-5%	37*	3%	-3%
O=C(Nc1ccccc1C(F)(F)F)c1cc(-c2cccc(O)c2)on1	-6%	27	-2%	20*	-11%	0%
COc1cccc(C(=O)Nc2ccc(NC(=O)c3ccc(C(C)(C)C)cc3)cc2)c1	/	/	/	/	0%	/
O=C(Nc1ccc([N+](=O)[O-])cc1)c1cccc([N+](=O)[O-])c1	/	/	/	/	4%	/
COc1ccc2nc3sc(C(=O)NCCN4CCc5ccccc5C4)cc3cc2c1	8%	53*	2%	43*	17%	-12%
O=C(NNC1OC(CO)C(O)C(O)C1O)c1cccnc1 (centres undefined)	0%	50*	12%	19*	5%	-3%
O=C(OCc1nc2ccccc2s1)C1CCN(S(=O)(=O)c2cccs2)CC1	0%	97*	-12%	35*	1%	4%
CC1(C(=O)NCc2ccc3c(c2)OCO3)CCN1C(=O)C1(c2ccc(Cl)cc2)CC1 (centres undefined)	/	/	/	/	-13%	/
COc1ccc(CN(C(=O)c2ccco2)c2ccc(Br)cc2)cc1OC	10%	-5	-9%	-4	4%	3%
CN(C)S(=O)(=O)c1cccc(-c2nn(-c3ccccc3)cc2/C=C(\C#N)c2nc3ccccc3[nH]2)c1	-8%	-8	26%	6	-3%	5%
COCCN1CCN(C(=O)c2cc(COc3cc(C)ccc3C)on2)CC1	2%	81*	9%	39*	0%	-1%
O=C(Nc1ccon1)c1nc[nH]c1C(=O)N1CCN(c2ccccc2)CC1	4%	/	/	/	0%	/
CCCCNc1c(-c2ccc(F)cc2)nc2nc(C)cc(C)n12	/	/	/	/	5%	/
Cc1cccc(C)c1OCc1cc(C(=O)N2CCN(c3ccc(F)cc3)CC2)no1	-3%	109*	0%	52*	1%	-4%
O=C(NCc1cccs1)c1ccc(CSc2nc3ccncc3n2Cc2ccccc2)cc1	/	/	/	/	0%	/
C=CCNC(=S)N/N=C/c1ccc(N(CC)Cc2ccccc2)cc1	?	-3	?	13*	-17%	6%
CC(=O)CC(=O)Nc1ccc2ccccc2c1	1%	33	0%	24	3%	-3%
Cn1c(-n2cccc2)c(-c2c(-c3ccc(F)cc3)[nH]c3c2c(=O)n(C)c(=O)n3C)c(=O)n(C)c1=O	/	/	/	/	4%	/
CN1CCN(C(=O)c2cc(-c3ccco3)on2)CC1	5%	36	2%	15*	-17%	-3%
Cc1cc(C(=O)COC(=O)c2n[nH]c(=O)c3ccccc23)c(C)n1C	2%	/	/	/	3%	/
Cn1cc(S(=O)(=O)N2CCCCC2)cc1C(=O)Nc1cccc(C#N)c1	/	/	/	/	3%	/
SMILES	SARS PLpro yeast	Shiga inhibitor	NS1 function inh	Cycloheximide cs	TbPYK inhibitor	LmPK inh
O=C(Nc1cccc(F)c1)N1CC[C@@]2(CCCN(C(=O)c3cnccn3)C2)C1	/	/	/	/	0%	/
O=C(Nc1ccc(NC(=O)c2ccco2)cc1)c1cnccn1	0%	58	-28%	25*	2%	-29%
CCCSC1=NC2(CCN(C(=O)NC3CCCCC3)CC2)N=C1c1ccc(C)cc1	/	/	/	/	6%	/
COc1ccc(S(=O)(=O)Nc2cccc(-c3ccc(N4CCCCCC4)nn3)c2)c(OC)c1	-3%	60*	-25%	53*	-24%	-7%
CCCCc1nc2c(c3c1C[C@H](C)OC3)CN(C(=O)Cc1cccc(OC)c1)CC2	/	/	/	/	/	-3%[11.5 µM]
Cc1ccc(NC(=S)Nc2ccc(C(C)C)cc2)cc1S(=O)(=O)N1CCCCCC1	?	82*	?	28*	-10%	3%
N/C(=N\OC(=O)c1ccccc1Cl)c1cccnc1	-5%	61*	-6%	38*	-1%	?
C(/CCc1ccccc1)=N\Nc1nc2ccccc2[nH]1	-2%	47*	/	27*	-2%	-29%
c1ccc(-c2nnc(CN3CCCCC3)o2)cc1	-2%	75*	5%	41*	-4%	-7%
CC(=O)NC1=NC(=O)/C(=C/c2cc(C)n(-c3cccc(C(=O)O)c3)c2C)S1	-1%	-8	/	1	?	-14%
CC(=O)Nc1ccc2cc3ccc(NC(C)=O)cc3nc2c1	0%	30	8%	21*	4%	3%
Cc1ccc([N+](=O)[O-])c(OCCCN2C(=O)NC(C)(C)C2=O)c1	1%	57	11%	19*	6%	4%
CCOC(=O)c1c(N)n[nH]c1-c1ccc(OC)cc1	-3%	-12	3%	2	4%	-3%
C/C(=N\NC(=O)c1ccc(Cl)cc1)c1cccs1	-8%	57*	/	19*	-17%	?
CCOc1ccc(N=CC2=C(O)CC(C)(C)CC2=O)cc1	1%	189*	-13%	-3	2%	0%
Cc1[nH]n(-c2ccccc2)c(=O)c1/C=C1\C=NN=C1c1ccccc1	-2%	98*	1%	67*	-7%	5%
Cc1cc(C(=O)NCCCC(=O)O)c(C)o1	-6%	-13	1%	-3	/	0%
COc1ccc(C2NN=C(c3ccc(C)cc3)S2)cc1 (centres undefined)	-1%	106*	-3%	57*	-13%	3%
CC1CCCN(c2nc(-c3ccccc3O)nc3ccccc23)C1 (centres undefined)	/	/	/	/	-5%	/
COc1cc2c(cc1OC)-c1cc(Nc3ccccc3Br)nc(=O)n1CC2	0%	-1	-8%	17*	1%	5%
Cc1cc(C(=O)CSc2nc3ccc(Cl)cc3[nH]2)c(C)n1CC1CCCO1 (centres undefined)	-6%	44	21%	13	-10%	6%

Screens: PubChem, National Center for Advancing Translational Sciences (NCATS)
